Measurements taken from PubChem BioAssay AID1159580 (chemical genetic matrix, 2015).
Where “and” joins values, the source holds several entries; their conditions need not be identical. Equal entries are not always repeated. Out of some 5,500 compounds screened, about 2,000 (36%) were called active. Inconclusive results (about 18%) are left out. Rule as the data show it: active = normalized growth mostly below about 0.91 (no sharp cut-off); inconclusive = no clear call, values can overlap the other calls; inactive = mostly above about 0.92. The list shows a part of the results.

Assay: chemical genetic growth profiling, strain panel (AID 1159580);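 also: tested at 20 µM; growth read once vehicle control cultures reached saturation at 30 °C; 1 = growth at the plate median or of vehicle wells; lower values mean less growth of the strain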
Details: S. cerevisiae deletion strains, growth OD

Measured: normalized growth

c1ccc([C@H]2CN3CCSC3=N2)cc1
inactive: locus YAL013W, strain DEP1, hits give low values 1.01 | locus YAL021C, strain ccr4, hits give low values 1.01 | locus YAL026C, strain drs2, hits give low values 1.01 | locus YAL030W, strain snc1, hits give low values 1.01 | locus YBL061C, strain skt5, hits give low values 1.01 | locus YBR009C, strain hhf1, hits give low values 1.01 | locus YBR021W, strain FUR4, hits give low values 0.956 | locus YBR023C, strain chs3, hits give low values 1.01 | locus YBR171W, strain sec66, hits give low values 1.02 | locus YBR229C, strain ROT2, hits give low values 1.01 | locus YBR231C, strain swc5, hits give low values 1 | locus YBR279W, strain paf1, hits give low values 1.02 | locus YCL011C, strain gbp2, hits give low values 1.01 | locus YCL016C, strain dcc1, hits give low values 1.01 | locus YCL029C, strain bik1, hits give low values 1.01 | locus YCL061C, strain MRC1, hits give low values 0.996 | locus YCL069W, strain vba3, hits give low values 1 | locus YCR088W, strain abp1, hits give low values 1 | locus YDL005C, strain med2, hits give low values 0.976 | locus YDL035C, strain GPR1, hits give low values 1.01 | locus YDL040C, strain nat1, hits give low values 1.01 | locus YDL074C, strain BRE1, hits give low values 1 | locus YDL101C, strain DUN1, hits give low values 1 | locus YDL134C, strain PPH21, hits give low values 1.01 | locus YDL185W, strain tfp1, hits give low values 1.02 | locus YDL192W, strain arf1, hits give low values 1 | locus YDR001C, strain nth1, hits give low values 0.995 | locus YDR069C, strain doa4, hits give low values 0.996 | locus YDR101C, strain arx1, hits give low values 1 | locus YDR137W, strain rgp1, hits give low values 1.04 | locus YDR150W, strain NUM1, hits give low values 1.01 | locus YDR159W, strain sac3, hits give low values 0.944 | locus YDR162C, strain NBP2, hits give low values 0.999 | locus YDR195W, strain ref2 1 | locus YDR297W, strain sur2, hits give low values 1.01 | locus YDR318W, strain mcm21, hits give low values 0.993 | locus YDR334W, strain swr1, hits give low values 0.984 | locus YDR335W, strain msn5, hits give low values 0.987 | locus YDR388W, hits give low values 1.01 | locus YDR392W, strain spt3, hits give low values 1.01 | locus YDR502C, strain sam2, hits give low values 0.993 | locus YEL003W, strain gim4, hits give low values 1.01 | locus YEL037C, strain rad23, hits give low values 1 | locus YEL061C, strain CIN8 (second series), hits give low values 0.996 | locus YEL061C, strain CIN8, hits give low values 1 | locus YER015W, strain faa2, hits give low values 1.01 | locus YER016W, strain bim1, hits give low values 1.01 | locus YER110C, hits give low values 1.02 | locus YER111C, strain swi4, hits give low values 1.01 | locus YER155C, strain BEM2 (second series), hits give low values 1.01 | locus YER155C, strain BEM2, hits give low values 0.999 | locus YER167W, strain BCK2, hits give low values 1.01 | locus YFR010W, strain ubp6, hits give low values 0.981 | locus YGL078C, strain dbp3, hits give low values 1 | locus YGL086W, strain mad1, hits give low values 1.01 | locus YGL167C, strain pmr1, hits give low values 1 | locus YGL173C, strain kem1, hits give low values 1.01 | locus YGL227W, strain vid30, hits give low values 1.02 | locus YGL240W, strain doc1, hits give low values 1 | locus YGL248W, strain PDE1, hits give low values 1 | locus YGL253W, strain hxk2, hits give low values 1.01 | locus YGR078C, strain PAC10, hits give low values 1 | locus YGR135W, strain pre9, hits give low values 0.988 | locus YGR229C, strain SMI1, hits give low values 0.994 | locus YGR252W, strain gcn5, hits give low values 1.02 | locus YHR013C, strain ard1, hits give low values 1.02 | locus YHR027C, strain rpn1, hits give low values 1.01 | locus YHR030C, strain SLT2, hits give low values 1.01 | locus YHR079C, strain IRE1 (second series), hits give low values 1 | locus YHR079C, strain IRE1, hits give low values 1.03 | locus YHR094C, strain hxt1, hits give low values 1 | locus YHR129C, strain ARP1, hits give low values 1.03 | locus YHR142W, strain chs7, hits give low values 1.05 | locus YHR200W, strain rpn10, hits give low values 1 | locus YIL066C, strain RNR3, hits give low values 1.02 | locus YIL073C, strain SPO22, hits give low values 1.05 | locus YIL125W, strain kgd1, hits give low values 1.01 | locus YIR030C, strain dcg1, hits give low values 1.01 | locus YJL092W, strain hpr5, hits give low values 1 | locus YJL095W, strain BCK1 (second series), hits give low values 1.01 | locus YJL095W, strain BCK1, hits give low values 1.01 and 1.05 | locus YJL115W, strain asf1, hits give low values 0.997 | locus YJL129C, strain trk1, hits give low values 1.02 | locus YJL134W, strain LCB3, hits give low values 1.01 | locus YJL154C, strain vps35, hits give low values 1.01 | locus YJL164C, strain tpk1, hits give low values 0.983 | locus YJL166W, strain qcr8, hits give low values 1.01 | locus YJL168C, strain set2, hits give low values 1.01 | locus YJL187C, strain SWE1 (second series), hits give low values 1.01 | locus YJL187C, strain SWE1, hits give low values 1 | locus YJR043C, strain POL32, hits give low values 1.02 | locus YJR066W, strain TOR1, hits give low values 0.976
